# The panel holds about 79,000 compounds, 15% with a hit somewhere; the sample as a whole holds those more often. A number with no mark means an inactive call. Active and inactive are the calls of the source. Cut-off read from the data, not from the text of the source: active = growth inhibition above about 70%; inactive = the rest.
# Legend:
# [1] = NCI Yeast Anticancer Drug Screen. Data for the rad50 strain (AID 155);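 note: 0% = growth of vehicle-only cultures of the same strain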; settings: S. cerevisiae rad50 strain growth inhibition; at 50.0 µM; active compounds read high
# Procedure, shortened: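 Vehicle-treated cultures provide the reference for the growth inhibition reported for compound-exposed, repair-deficient yeast.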
# [2] = NCI Yeast Anticancer Drug Screen. Data for the mec2-1 strain (AID 157); settings: S. cerevisiae mec2-1 strain, at 50.0 µM, active compounds read high
# Procedure, shortened: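 Growth inhibition is read against vehicle-treated controls after compound exposure of the mec2-1 yeast strain, which is defective in DNA damage repair or cell cycle control.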
# [3] = NCI Yeast Anticancer Drug Screen. Data for the sgs1 mgt1 strain (AID 161);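 note: 0% = growth of cultures given vehicle only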; settings: S. cerevisiae sgs1 mgt1 strain, at 50.0 µM, active compounds read high
# Procedure, shortened: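 This yeast growth screen uses a strain with defined DNA-repair lesions; compound-treated growth is compared with vehicle-treated growth.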
# [4] = NCI Yeast Anticancer Drug Screen. Data for the cln2 rad14 strain (AID 165);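 note: 0% = growth equal to vehicle treated cultures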; settings: S. cerevisiae cln2 rad14 strain, at 50.0 µM, active compounds read high
# Procedure, shortened: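 Growth inhibition, relative to vehicle-treated controls, is the read-out. The test organism is a yeast strain with defined genetic alterations, cln2 rad14.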
# [5] = NCI Yeast Anticancer Drug Screen. Data for the bub3 strain (AID 167); settings: S. cerevisiae bub3 mutant strain, at 50.0 µM, active compounds read high
# Procedure, shortened: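 Mutant yeast screening strain plus compound; vehicle-treated cultures serve as the 0% inhibition reference.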
# [6] = NCI Yeast Anticancer Drug Screen. Data for the mlh1 rad18 strain (AID 175); settings: S. cerevisiae mlh1 rad18 strain growth inhibition; at 50.0 µM; active compounds read high
# Procedure, shortened: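 Cells of a genetically altered yeast strain, deficient in DNA damage repair, were treated with compound. Their growth was then compared with that of vehicle-treated cultures to give inhibition.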
SMILES,growth inhibition [1],growth inhibition [2],growth inhibition [3],growth inhibition [4],growth inhibition [5],growth inhibition [6]
O=C1CC(CC(=O)c2ccc(Br)cc2)C(=O)/C1=C(/O)c1ccc(Br)cc1 (stereo unspecified),21.7%,14.2%,36.8%,38%,22.9%,48.8%
Cc1ccc(NCC(O)CN2CCOCC2)cc1 (stereo unspecified),34.2%,14.3%,27.2%,-8.05%,6.5%,36.2%
Cc1ccc(C2=CC(=O)/C(=C\C(=O)c3ccc(Br)cc3)O2)c(C)c1,76.8% (active),77.8% (active),62.1%,34.8%,52.2%,71.9% (active)
CCOC1CCC=CO1 (stereo unspecified),-9.65%,3.7%,39%,28.7%,-21.9%,39.6%
CCOc1ccc(CN(CCN2CCCCC2)c2ccccn2)cc1,26.6%,9.45%,23.4%,-7.4%,11.5%,24.1%
CCC(=O)O[C@@H]1C2C(OC(C)=O)C34COC(C)([C@@H]3C3C(C[C@]3(C)OC(C)=O)[C@@H](OC(=O)c3ccccc3)C4=O)[C@H](OC(C)=O)[C@@]2(OC(C)=O)C[C@@H]1C (stereo partly specified),4.2%,-6.65%,4.85%,0.45%,9.95%,4.35%
Cc1ccc2cc(CCCC(=O)O)ccc2c1,43.4%,25.8%,38.7%,31.6%,40.9%,24.9%
Cc1cc[n+](-c2nc3c([O-])n(C)c(=O)n(C)c-3n2)cc1,0.65%,10.6%,6%,-40.2%,8.95%,19.4%
CC(C)(C)c1ccc(O)c(Cl)c1,-15.8%,-7.65%,-5.9%,-7.85%,-11.1%,10.2%
COC(=O)NC(S(=O)(=O)O)S(=O)(=O)O,6.2%,11.6%,0.85%,2.65%,16.5%,1.7%
O=C1c2ccccc2CCC12OC2c1ccccn1 (stereo unspecified),67.8%,78.5% (active),55%,-6%,89.9% (active),84.2% (active)
Cc1ccc2c(-c3ccc4ccccc4c3)c3ccccc3cc2c1,7.7%,-10.2%,-2.8%,-12.6%,-2.35%,-40.5%
CN(C)c1ccn(C2OC(CO)C(O)C2SC(C)(C)C)c(=O)n1 (stereo unspecified),-1.2%,3.95%,-2.05%,10.8%,-1.25%,13.8%
COc1ccc(C2=NNC(=O)OC2c2ccccc2)cc1 (stereo unspecified),29.1%,16.9%,28.2%,-29.6%,26.3%,28.9%
C1=Cc2ccccc2/C1=C\C=C\c1ccccc1,19.1%,8.75%,-2.35%,-11.4%,2.8%,18.1%
Nc1nc(=O)n(C2CCC(CO)O2)cc1F (stereo unspecified),34.7%,18.1%,16.2%,-2.65%,10.5%,5.05%
Cc1ccc(Oc2ccc(C(=O)c3cccc(C(=O)c4ccc(Oc5ccc(C)cc5)cc4)n3)cc2)cc1,-18.6%,2.05%,-38.2%,-28.2%,-15.3%,-24.9%
CCCC(=O)c1ccc(O)cc1,4.65%,3.45%,-6.2%,-12.6%,4.05%,0.2%
Nc1c(C(=O)O)cccc1C(=O)O,5.25%,-18.6%,-11.7%,0.55%,4.1%,6.75%
Cc1cc(C)[n+]([O-])c(C)c1,-14.6%,-8.85%,-2.75%,-8.6%,-19.4%,-2.85%
NC1=NN(c2ccccc2)C(=O)/C1=C\n1c(=S)[nH]c2ccccc21,-22.4%,-19.9%,-39.6%,-16.3%,-25.4%,-26.6%

SMILES,growth inhibition [1],growth inhibition [2],growth inhibition [3],growth inhibition [4],growth inhibition [5],growth inhibition [6]
N#Cc1ccc(CCc2ccccc2)cc1,1.2%,-3.75%,18.6%,10.4%,2.95%,-2.05%
Cc1ccc(O)c(C(=O)c2ccc(Cl)c(Cl)c2)c1,8.45%,13.9%,54.2%,-0.9%,58.1%,11.2%
CCOC(=O)C(CCC(C)=O)C(=O)OCC,-1.25%,12.8%,-6.15%,24.6%,5.65%,-19.1%
CN(c1ccc(Cl)cc1)S(=O)(=O)c1ccc([N+](=O)[O-])cc1,-13.2%,-23.5%,23.4%,32.4%,38%,-5.9%
Cn1c(N)nc2c1c(=O)[nH]c(=O)n2C,12.6%,-0.75%,5.25%,13.2%,-19.4%,21.8%
COCCO[Si](OCCOC)(OCCOC)OCCOC,4.3%,-10.2%,-1.25%,11.9%,7.4%,10.2%
CCCC1CCCC12CCc1ccccc1C2=O (stereo unspecified),15.3%,-6.15%,-11.1%,10.1%,-5.8%,1.15%
NC(=O)SCCC(N)C(=O)O (stereo unspecified),8.4%,27.5%,3%,12.7%,17.9%,-4.9%
CCOC(=O)/C(=C(/C)N=Cc1ccccc1[N+](=O)[O-])C(NN=O)c1ccccc1[N+](=O)[O-] (stereo unspecified),11.9%,4.85%,-9.55%,8.5%,-5%,17.8%
Cn1c(CC(O)c2nc3ccccc3n2C)nc2ccccc21 (stereo unspecified),-18.7%,-18.6%,-10.2%,-8.75%,-23.8%,-33.5%
Cc1cccc2c1-c1c(C)cccc1C(Cl)S(=O)(=O)C2 (stereo unspecified),1.25%,-4.6%,-9.05%,4.55%,6.85%,-1.65%
CCCC(C(=O)O)(c1ccccc1)c1ccccc1,11.3%,0.55%,5.45%,-24.9%,7.5%,1.8%
COC(=O)C1C(=C(c2ccccc2)c2ccccc2)C1c1ccccc1 (stereo unspecified),-1.75%,-15.2%,-11.8%,-11.4%,6.85%,-8.7%
O=C(CCCCl)CCCCl,12.2%,-10.9%,21.6%,12.6%,-3.6%,19.1%
CCN(CC)C(=O)Cc1ccc2c3c(cccc13)CC2,-2.45%,-2.05%,-1.75%,-0.75%,1.6%,11.6%
COc1ccc2c(c1)CC1=C2CCC2(C)C(=O)CC=C12 (stereo unspecified),11.7%,-8.35%,-7.65%,11.8%,4.5%,4.85%
CC1(C)CNC[C@](C)(OCc2ccccc2)N1,-24.4%,-29.1%,-11.3%,11.2%,10.9%,-4.7%
CNc1c(C)cc(C#N)cc1C,7.45%,1.25%,-10.6%,0.2%,-4.7%,-5.4%
O=C(Oc1ccc[nH]c1=O)C1CCC1,-15.3%,3%,-0.55%,2.7%,12.8%,-4.75%
COC(=O)Nc1cn2nc(C)sc2n1,-17.4%,11.4%,-10.1%,-16.1%,2.6%,-6.95%
